High-throughput results deposited in PubChem BioAssay by National Center for Advancing Translational Sciences (NCATS).
The list is not random: actives were taken first. Their share in the collection is about 21%.
Pf growth 48h = inhibits P. falciparum growth in the first generation, 48 h | P. falciparum luciferase growth in erythrocytes, 48 h | Potency, µM (titrated, usually from 28.7 µM), for the others: at the top dose activity change, negative = inhibition, usual class: inhibitors | 310,000 tested, 5.9% active; also: potency is read from the fitted curve at half-maximal effect; % is scaled to controls: 0 for no effect and ±100 for the full control effect
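Luciferase-expressing parasites in RBCs, 2% Hct / 0.1% parasitemia final; RPMI 1640 + 0.5% Albumax; 37 C, 5% CO2, one generation; luminescence read-out, lower signal = inhibition.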
Cycloheximide cs = counter-screen hit for Shiga toxin inhibitors, cycloheximide | cell reporter, cycloheximide protein synthesis inhibition counterscreen | max response, % | 300,000 tested, 12% active | AID 2314; in the data active = max response mostly above about 13%, no sharp cut-off; inactive = mostly below about 14%; also: read at 38.3 µM for the half of the compounds with a filed dose; 0% is about no effect
Pf growth 96h = inhibits malaria parasite growth, 96 h. P. falciparum luciferase reporter growth, 96 h. Potency, µM (highest dose often 28.7 µM), for the others: at the top dose activity change, negative = inhibition, usual class: inhibitors. AID 504834. 320,000 tested, 6.9% active; also: potency is read from the fitted curve at half-maximal effect; % is scaled to controls: 0 for no effect and ±100 for the full control effect
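Delayed-death screen, second-generation endpoint: infected erythrocytes, 2% hematocrit, 0.05% parasitemia final; 96 hours at 37 C, 5% CO2; luciferase detection reagent; luminescence decrease equals reduced growth.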
Shiga toxin inh = Shiga toxin inhibition | Vero cells, Shiga toxin protein synthesis inhibition reporter | inhibition, % at 38.7 µM | 290,000 tested, 9.2% active | AID 2315; in the data active = inhibition mostly above about 28%, no sharp cut-off; inactive = mostly below about 43%; also: 0% is about no effect
Giardia FBPA inh-1 = Giardia lamblia aldolase inhibition; A8B2U2; purified Giardia FBPA; Potency, µM (top dose mostly 59.6 µM), without a hit: top-dose activity, negative = inhibition, hits mostly inhibitors; 290,000 tested, 0.71% active; AID 2451; also: potency is read from the fitted curve at half-maximal effect; % is scaled to controls: 0 for no effect and ±100 for the full control effect; nearly all actives have a fitted effect of over 55% in size
Target sequence (A8B2U2 whole entry, looked up): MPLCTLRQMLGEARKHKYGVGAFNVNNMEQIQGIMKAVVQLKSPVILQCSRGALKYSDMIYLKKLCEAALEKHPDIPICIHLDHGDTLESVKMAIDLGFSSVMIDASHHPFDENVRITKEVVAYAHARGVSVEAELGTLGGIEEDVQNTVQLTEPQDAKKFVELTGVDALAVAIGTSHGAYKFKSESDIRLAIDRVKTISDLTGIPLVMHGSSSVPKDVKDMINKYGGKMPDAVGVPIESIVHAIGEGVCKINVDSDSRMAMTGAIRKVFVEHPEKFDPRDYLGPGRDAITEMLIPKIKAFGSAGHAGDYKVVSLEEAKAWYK
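Giardia FBPA (40 nM reagent) was preincubated 10 min at RT with compound (up to 57.5 uM final), then substrate plus GAPDH/TPI/NAD/arsenate coupling system with diaphorase/resazurin was added; resorufin fluorescence (525/598 nm) was read after 20 min.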
NS1 function inh = blocks influenza NS1 protein function. Potency, µM (highest dose often 46.1 µM), without a hit: top-dose activity, positive = more growth. 270,000 tested, 0.4% active. AID 2326; calls by dose curve; also: potency is read from the fitted curve at half-maximal effect; actives are rising curves; nearly all actives have a fitted effect of over 50% in size
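In this qHTS, NS1 from influenza A is expressed in budding yeast, where it slows growth. Cells are switched from glucose to 2% galactose medium (pH 6.0, -URA), treated with compound, and growth recovery is read at OD600.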
Giardia growth = inhibitors of Giardia lamblia growth | shares compounds with Giardia FBPA inh-1 | Giardia lamblia trophozoite growth inhibition | Potency, µM (top dose mostly 57.5 µM), inactives show top-dose activity change, negative = inhibition, usual class: inhibitors | 1,500 tested, 5% active;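 also: potency is read from the fitted curve at half-maximal effect; trophozoites exposed to compound for 48 h at 37 °C; % is scaled to controls: 0 for no effect and ±100 for the full control effect; nearly all actives have a fitted effect of over 70% in size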
Mammal cell tox = toxic to mammalian cells in Giardia aldolase counter-screen. mammalian cell viability counter-screen, qHTS. 1,500 tested, 4% active. shares compounds with Giardia FBPA inh-1. Potency, µM (doses to about 57.5 µM), without a hit: at the top dose viability change, negative = toxicity, usual class: inhibitors. AID 2786;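 also: Chinese hamster ovary cells used as mammalian cytotoxicity surrogate; viability measured as cellular ATP by luminescence; potency is read from the fitted curve at half-maximal effect; compound exposure lasted 48 h before reading; % is scaled to controls: 0 for no effect and ±100 for the full control effect; nearly all actives have a fitted effect of over 60% in size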
Giardia FBPA inh-2 = confirmation of Giardia fructose-bisphosphate aldolase inhibitors | shares compounds with Giardia FBPA inh-1 | purified Giardia aldolase enzyme activity, qHTS | Potency, µM (top dose mostly 57.5 µM), for inactives: at the highest dose activity change, negative = inhibition, usual class: inhibitors | 1,500 tested, 5% active | AID 2787; also: potency is read from the fitted curve at half-maximal effect; % is scaled to controls: 0 for no effect and ±100 for the full control effect; nearly all actives have a fitted effect of over 45% in size
Rabbit aldolase = blocks rabbit muscle aldolase in Giardia aldolase selectivity test; shares compounds with Giardia FBPA inh-1; Rabbit muscle FBPA enzyme inhibition, selectivity counter-screen; Potency, µM (titrated, usually from 57.5 µM), for inactives: at the top dose activity, negative = inhibition, usual class: inhibitors; 1,500 tested, 4% active; AID 2794; also: potency is read from the fitted curve at half-maximal effect; % is scaled to controls: 0 for no effect and ±100 for the full control effect; nearly all actives have a fitted effect of over 60% in size
Target sequence (P00883 whole entry, looked up): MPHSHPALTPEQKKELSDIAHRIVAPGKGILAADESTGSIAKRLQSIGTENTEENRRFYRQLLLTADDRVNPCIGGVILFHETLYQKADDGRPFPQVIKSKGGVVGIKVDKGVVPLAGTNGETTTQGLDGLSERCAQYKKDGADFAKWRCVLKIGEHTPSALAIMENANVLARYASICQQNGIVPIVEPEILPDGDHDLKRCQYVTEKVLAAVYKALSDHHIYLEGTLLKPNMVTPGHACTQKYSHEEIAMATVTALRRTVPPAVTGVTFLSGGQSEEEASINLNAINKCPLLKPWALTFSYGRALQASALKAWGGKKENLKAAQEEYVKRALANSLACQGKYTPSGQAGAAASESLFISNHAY
GAPDH counter = GAPDH inhibition flagged for Giardia aldolase hits. shares compounds with Giardia FBPA inh-1. GAPDH coupling enzyme counterscreen, biochemical, qHTS. Potency, µM (doses to about 57.5 µM), without a hit: at the top dose activity change, negative = inhibition, hits mostly inhibitors. 1,500 tested, 6% active. AID 2795; also: potency is read from the fitted curve at half-maximal effect; % is scaled to controls: 0 for no effect and ±100 for the full control effect; nearly all actives have a fitted effect of over 55% in size
* = called active by the depositor; ? = inconclusive; · = no result shown; [ ] = another dose, or the depositor's remark. Unless noted, calls follow the shape of the dose curve; as a rule, active = well fitted curve in the direction sought with a large enough effect; inconclusive = small, poorly fitted or top-dose-only effect, or another doubt; inactive = no such curve, though single readings can be large; an effect the other way counts as inactive or inconclusive.

SMILES	Pf growth 48h	Cycloheximide cs	Pf growth 96h	Shiga toxin inh	Giardia FBPA inh-1	NS1 function inh	Giardia growth	Mammal cell tox	Giardia FBPA inh-2	Rabbit aldolase	GAPDH counter
COc1cccc2sc(N)nc12	30%	·	22%	·	·	·	·	·	·	·	·
Cc1ccc(C)n1-c1sc2c(c1C#N)CCCC2	-27%	8	?	4	-2%	20%	·	·	·	·	·
COc1ccc(OCC(O)Cn2c(=N)n(CCN3CCOCC3)c3ccccc32)cc1 (stereo unspecified)	?	-10	·	25	-7%	-6%	·	·	·	·	·
c1ccc(C2=NNC(c3ccccn3)=NN2)nc1	-51%[0.00184 µM]	33*	?	71*	7.9µM*	-31%	?	0%	-26%	-23%	?
CCOC(=O)c1c(N2CCN(c3ccccc3)CC2)cc(C)nc1C	-22%	-3	246%	-4	14µM*	-2%	?	5%	1%	8%	-9%
O=C(NCc1ccco1)c1ccc(Cn2cc([N+](=O)[O-])cn2)o1	8%	1	·	-3	5%	2%	·	·	·	·	·
CCCS(=O)(=O)N1CCC(C(=O)N2CCOCC2)CC1	7%	-4	?	-16	6%	-8%	·	·	·	·	·
O=C(NCCCN1CCCC1)[C@H](CSCc1ccccc1)N1Cc2ccccc2C1=O	?	-3	?	-26	18µM*	1%	-3%[10.4 µM]	-29%	11%	2%	17%
Cc1cccnc1NC(=S)Nc1ccc(F)cc1F	73%	35*	?	77*	20µM*	-4%	?	6%	-3%	12%	-6%
OCCN(CCO)c1ccc2ccccc2c1	22%	-11	175%	-6	16µM*	-3%	-17%[10.4 µM]	-18%	4µM*	?	-26%
O=C(O)c1cccc(-c2ccc(/C=N/Nc3nn[nH]n3)o2)c1	41%	10	35%	10	16µM*	·	-12%	5%	-1%	-11%	-1%
CCOC(=O)CN1C(=O)/C(=C2\SC(=S)N(NC(=O)c3cccnc3)C2=O)c2ccccc21	-1%	1	-2%	-3	14µM*	2%	6.3µM*	15%	-24%	-16%	?
O=C(C1CCCCN1S(=O)(=O)c1ccccc1)N1CCCCC1 (stereo unspecified)	?	-3	?	5	·	9%	·	·	·	·	·
CN(C)S(=O)(=O)c1ccc(NC(=S)NC(=O)c2cccs2)cc1	13%	11*	9.3µM*	23	18µM*	6%	-9%[10.4 µM]	-17%	7%	5%	11%
c1cc2c(cc1CN1CCN(C3CCCCCC3)CC1)OCO2	-14%	-2	7%	-6	?	0%	·	·	·	·	·
CN(C)c1ncnc2c1NC1=C(S2)C(=NCCCC(=O)O)CC(C)(C)C1	1%	-6	22%	-19	?	5%	-3%[38.3 µM]	-19%	-17%	-12%	-23%
N#CC1=C(N)Oc2c(O)cc3ccccc3c2C1c1ccsc1 (stereo unspecified)	?	0	?	-9	18µM*	7%	7%[10.4 µM]	0%	?	?	?
Cc1nn(-c2ccccc2)c(C)c1/C=N/NC(=O)c1cc(-c2cccs2)[nH]n1	?	5	-73%	-9	4%	-43%	·	·	·	·	·
Cn1nnc(NC(=S)NC(=O)c2cccs2)n1	-11%	11	0%	29	2µM*	16%	-8%	4%	-1%	7%	7%
OCCC1CN(Cc2ccc(Oc3ncccn3)cc2)CCN1C1CCCC1 (stereo unspecified)	14%	1	?	-2	3%	-3%	·	·	·	·	·
CC(C)C(=O)NC(=S)Nc1nnn(C)n1	14%	-3	9%	-4	3.2µM*	12%	?	0%	-1%	7%	6%
CCCn1nnc(NC(=S)NC(=O)CC)n1	·	-1	-11%	20	5.6µM*	-2%	?	-5%	-1%	1%	4%
COc1ccc(NC(=O)CN2C(=O)CSC(C)C2=O)c(OC)c1 (stereo unspecified)	31%	4	52%	-7	-9%	0%	·	·	·	·	·
Cc1cc(=O)nc2c3ccccc3n(CC(=O)Nc3ccccc3Br)n12	?	-1	?	-5	5%	2%	·	·	·	·	·
COc1cc(CNc2ccc(N3CCCC3)cc2)cc(Cl)c1OC	3.3µM*	19	40%	32	1.8µM*	13%	-30%	-27%	18µM*	32µM*	?
